Source: PubChem BioAssay
Sampled rows, rich in hits. Any-hit rate of the full collection: about 19%.
TDP1 cell CPT: qHTS for Inhibitors of human tyrosyl-DNA phosphodiesterase 1 (TDP1): qHTS in cells in presence of CPT; chicken DT40 Tdp1-/-;hTDP1 cells + 20 nM CPT, ATP luminescence, 48 h; Potency, µM (highest dose often 46.2 µM), for inactives: top-dose activity change, negative = growth inhibition, actives largely listed as inhibitors; 420,000 tested, 12% active; AID 686979, 2013; further: nearly all actives have a fitted effect of over 55% in size
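Chicken DT40 Tdp1-/- cells stably complemented with human TDP1 were seeded at 400 cells/well in medium containing 20 nM camptothecin, exposed to pin-transferred compounds, and grown at 37 °C for at least 48 hr. Viability was read as ATP luminescence.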
Gal4-VP16 FLuc: VP16 counterscreen qHTS for inhibitors of ROR gamma transcriptional activity | AID 2546, 2010 | Potency, µM (series often up to 53.6 µM), without a hit: at the highest dose activity, negative = inhibition, most hits filed as inhibitors | Drosophila S2 Gal4-VP16 UAS-luciferase, luminescence, 20 h | 310,000 tested, 3.5% active;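 further: Gal4-VP16 expression switched on by copper sulfate through the metallothionein promoter; nearly all actives have a fitted effect of over 50% in size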
RORg inh: qHTS for inhibitors of ROR gamma transcriptional activity | Drosophila S2 Gal4-RORgamma UAS-luciferase reporter, 20 h | Potency, µM (series often up to 53.6 µM), for inactives: at the highest dose activity change, negative = inhibition, usual class: inhibitors | 310,000 tested, 5.4% active | AID 2551, 2010; further: nearly all actives have a fitted effect of over 60% in size
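Schneider cells (Drosophila), stable Gal4 DBD–ROR gamma + UAS-luc; 1 hr cmpd preincubation; Cu2+ induction 700 uM final; 20 hr ambient; luminescence.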
TDP1 cell noCPT: qHTS for Inhibitors of human tyrosyl-DNA phosphodiesterase 1 (TDP1): qHTS in cells in absence of CPT | DT40 Tdp1-/- hTDP1 cells, no CPT, ATP luminescence, 48 h | Potency, µM (titrated, usually from 46.2 µM), for the others: top-dose activity change, negative = growth inhibition, most hits filed as inhibitors | 420,000 tested, 15% active; further: nearly all actives have a fitted effect of over 55% in size
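Camptothecin absent (DMSO only). Human TDP1-complemented DT40 knockout cells, 400 cells/well, 37 °C for minimum 48 hr; ATP measured via CellTiter-Glo, 30 min dark incubation, luminescence.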
TDP1 block: qHTS Assay for Inhibitors of Tyrosyl-DNA Phosphodiesterase (TDP1); Tyrosyl-DNA phosphodiesterase 1 (Homo sapiens), Q9NUW8; recombinant TDP1, AlphaScreen DNA substrate cleavage; Potency, µM (doses to about 130 µM), inactives show at the top dose activity change, negative = inhibition, most hits filed as inhibitors; 350,000 tested, 0.28% active; further: nearly all actives have a fitted effect of over 40% in size
Target sequence (Q9NUW8 whole entry, looked up): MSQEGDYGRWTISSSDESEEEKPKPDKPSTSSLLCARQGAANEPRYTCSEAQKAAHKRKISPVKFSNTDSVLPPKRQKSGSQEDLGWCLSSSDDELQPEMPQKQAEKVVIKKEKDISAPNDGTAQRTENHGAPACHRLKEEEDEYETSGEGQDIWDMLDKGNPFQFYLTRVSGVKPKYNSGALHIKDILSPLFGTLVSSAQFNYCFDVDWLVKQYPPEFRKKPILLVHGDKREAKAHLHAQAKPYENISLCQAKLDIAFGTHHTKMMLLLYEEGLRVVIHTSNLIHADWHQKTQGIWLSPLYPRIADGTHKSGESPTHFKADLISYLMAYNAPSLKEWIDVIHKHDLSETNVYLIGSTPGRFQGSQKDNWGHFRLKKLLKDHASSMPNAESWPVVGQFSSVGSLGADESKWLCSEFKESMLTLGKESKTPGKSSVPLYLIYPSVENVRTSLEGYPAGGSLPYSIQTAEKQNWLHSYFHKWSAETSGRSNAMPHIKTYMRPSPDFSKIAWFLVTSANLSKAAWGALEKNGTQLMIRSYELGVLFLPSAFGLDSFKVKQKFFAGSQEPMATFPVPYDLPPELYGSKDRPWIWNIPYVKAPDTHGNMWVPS
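E. coli-derived human Tdp1, 1 nM final. Cpd preinc 15 min RT; substrate 15 nM final, 5 min RT; AS bead mix 10 ug/ml final, 10 min RT. Signal loss = tyrosine-FITC cleavage. No-enzyme wells = max signal.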
Starred values were filed as active, the others as inactive; [ ] = another dose, or the depositor's remark. The call rests on the fitted dose curve; in most records, active means well fitted curve in the direction sought with a large enough effect; inconclusive means small, poorly fitted or top-dose-only effect, or another doubt; inactive means no such curve, though single readings can be large; an effect the other way counts as inactive or inconclusive. On the % scale 0 is the no-effect control and ±100 the full control effect; potency means the concentration at half of the fitted maximal effect.

What do the screens show for `C/C(=N\NC(=O)Nc1ccccc1)c1ccc2ccccc2c1`?
TDP1 cell CPT: 1.4%; Gal4-VP16 FLuc: inconclusive; RORg inh: -11.6%; TDP1 cell noCPT: inconclusive; TDP1 block: 5.5%

How did Cc1ccc(C(=O)Nc2nnc(-c3ccncc3)o2)cc1 do in these assays?
TDP1 cell CPT: inconclusive; Gal4-VP16 FLuc: 5.3%; RORg inh: -0.3%; TDP1 cell noCPT: inconclusive; TDP1 block: 7.4%

How did Cc1ccc(N2CCN(C(=S)Nc3ccccc3)CC2)cc1 do in these assays?
TDP1 cell CPT: -8.8%; Gal4-VP16 FLuc: inconclusive; RORg inh: 6.31µM*; TDP1 cell noCPT: inconclusive; TDP1 block: 5.3%

What do the screens show for `Cc1ccnc(NC(=O)c2cccc(NC(=O)c3ccc(Cl)cc3)c2)c1`?
TDP1 cell CPT: inconclusive; TDP1 cell noCPT: 20.6µM*

What do the screens show for `COc1ccc(C(=O)/C=C2/C(=O)Nc3ccccc32)cc1OC`?
TDP1 cell CPT: 16.4µM*; Gal4-VP16 FLuc: inconclusive; RORg inh: inconclusive; TDP1 cell noCPT: 4.11µM*

How did FC(F)Oc1ccc(N=C2SCC3CCCCN23)cc1 (stereo not given) do in these assays?
TDP1 cell CPT: inconclusive; Gal4-VP16 FLuc: -10.3%; RORg inh: inconclusive; TDP1 cell noCPT: 23.1µM*; TDP1 block: -7.1%

Results for O=C(c1ccc(F)cc1)c1cn(Cc2ccccc2F)c2cc3c(cc2c1=O)OCCO3 ?
TDP1 cell CPT: inconclusive; TDP1 cell noCPT: 20.6µM*; TDP1 block: 5.8%

How did Cc1cccc(NC(=S)N/N=C/c2ccc(Cl)c([N+](=O)[O-])c2)c1 do in these assays?
TDP1 cell CPT: inconclusive; Gal4-VP16 FLuc: 3.98µM*; RORg inh: 1.58µM*; TDP1 cell noCPT: inconclusive; TDP1 block: 1.0%

How did COc1ccc([C@H]2C[C@H](n3cc(-c4ccc(F)cc4)nn3)[C@@H](O)CN2Cc2cccs2)cc1 do in these assays?
TDP1 cell CPT: 4.9%; TDP1 cell noCPT: -6.9%

What do the screens show for `CCOC(=O)N1CCN(C(c2ccnc3ccccc23)c2nnnn2-c2ccc3c(c2)OCCO3)CC1` (stereo not given)?
TDP1 cell CPT: inconclusive; TDP1 cell noCPT: 16.4µM*

Results for COc1ccc(-c2cnc3c(NC(C)=O)cc(-c4cccc(C(=O)NCCN(C)C)c4)cn23)cc1OC ?
TDP1 cell CPT: inconclusive; TDP1 cell noCPT: 11.6µM*

What do the screens show for `CCOc1ccc(C(=O)Nc2ccccc2OCc2cc(=O)n3ccccc3n2)cc1`?
TDP1 cell CPT: -2.7%; TDP1 cell noCPT: -14.9%; TDP1 block: 0.0%

What do the screens show for `O=C1N/C(=C/c2cccn2-c2ccc(F)cc2)C(=O)N1Cc1ccccc1`?
TDP1 cell CPT: inconclusive; Gal4-VP16 FLuc: -2.7%; RORg inh: -3.7%; TDP1 cell noCPT: -18.1%; TDP1 block: 5.6%

Results for CC(C)C[C@H]1CN([C@@H](Cc2ccc(O)cc2)CN2CCC[C@H]2CN2C(=O)C(=O)NC[C@@H]2Cc2ccccc2)C(=O)C(=O)N1CCc1ccccc1 ?
TDP1 cell CPT: 10.3%; TDP1 cell noCPT: -0.3%

Results for CCOc1cc2c(cc1OCC)C(c1ccc(OC)c(OC)c1)N(c1ccc(C(=O)O)cc1)C(=O)C2 (stereo not given) ?
TDP1 cell CPT: 27.4%; Gal4-VP16 FLuc: 2.1%; RORg inh: 6.1%; TDP1 cell noCPT: -12.4%; TDP1 block: 8.2%

What do the screens show for `CN(C)/C=N/c1nc2c(ncn2C2CC(O)C(CO)O2)c(=O)[nH]1` (stereo not given)?
TDP1 cell CPT: -13.5%; TDP1 cell noCPT: -1.0%; TDP1 block: 1.6%

How did S=c1nc(-c2ccc(Cl)cc2)[nH][nH]1 do in these assays?
TDP1 cell CPT: -1.2%; Gal4-VP16 FLuc: -23.4%; RORg inh: 8.91µM*; TDP1 cell noCPT: -19.9%; TDP1 block: 8.0%
